Laboratory results from PubChem BioAssay (EPA / NIEHS).
Active and inactive are the calls of the source. The calls were made as follows: active = hit-call score of the fitted dose curve at least 0.9, where 1 is the maximum; inactive = score below 0.9.

read-out: Signal transducer and activator of transcription 3 (Homo sapiens) (UniProt P40763); experiment: LTEA_HepaRG_STAT3: Life Technologies and Expression Analysis (LTEA) Assay for Signal transducer and activator of transcription (STAT3) using HepaRG (AID 2283529); settings: mRNA level, 48 h; actives raise or lower the signal
Experimental: LTEA_HepaRG is a cell based, multiplexed-readout assay that uses HepaRG, a human liver cell line, with measurements taken at 48 hours after chemical dosing on a 96-well plate.LTEA_HepaRG_STAT3 is one of 102 assay component(s) measured in the LTEA HepaRG cell culture assay. It is a marker of Cell proliferation, survival, death.Data from the assay component LTEA_HepaRG_STAT3 was analyzed into 1 endpoint. This assay endpoint, LTEA_HepaRG_STAT3, was analyzed with bidirectional fitting relative to DMSO as the negative control and baseline of activity. Using a type of inducible reporter, measures of mRNA induction for gain or loss-of-signal activity can be used to understand regulation of transcription factor activity. To generalize the intended target to other relatable targets, this assay endpoint is annotated to the dna binding intended target family, where the subfamily is stat protein.
A total of 1060 chemcials from the ToxCast library were tested in eight-point concentration-response experiments. Cell culture and cytotoxicity assays were conducted at Thermo Fisher Scientific's Custom Services facility (Madison, WI). A single lot of human HepaRG cells (Thermo Fisher Scientific, Frederick, MD) was used for the cell culture experiments. 96-well format collagen type I coated plates of human HepaRG cells were prepared using established methods. Briefly, cryopreserved HepaRG cells were thawed, plated at a density of approximately 100,000 cells/well in HepaRG Thaw, Plate, and General Purpose media (HPRG770, Thermo Fisher Scientific), and incubated for 48 hours. 0.5% DMSO was selected as vehicle control to balance the requisite need of DMSO in HepaRG cultures to maintain differentiation (for example, baseline metabolism, proportions of hepatocytes vs. cholangiocytes), while enabling further hepatic receptor pathway activation (for example, PXR and CAR) in response to chemical exposure. 48 hours after plating, the culture medium was replaced with HepaRG Serum-Free Incudtion Media. Cells were exposed to each test chemical in duplicate and maintained in CO2 incubators for another 48 hours. Chemical plates were thawed to room temperature and 200x concentrations of treatment groups were prepared. 8-point conentration-reponse curves were made with the highest exposure at 100 uM, followed by half-log dilutions, all in 0.5% DMSO. Each test plate contained variouse controls, induction positive controls (1mM phenobarbital), cytotoxicity positive controls ([…] aflatoxin B1), vehicle controls (0.5% DMSO), and total lysis controls (0.5% DMSO). Cell morphology images were taken using an Essen IncuCyte FLR automated microscope, with six 96-well plates imaged in about 24 minutes. Images were captured and exported and JPEG files. Spent culture media was transfered to black-well plates for the LDH assay, and remaining media was sorted at -80 C for later use. Cells were treated with RLT buffer and frozen until shipped for gene expression analysis. Total RNA was isolated from the cell suspension in 75 uL of Buffer RLT (Qiagen, Germantown, MD 20874) by Quintiles/Expression Analysis (Durham, NC) using a custom isolation procedure. Total RNA from each plate well was transferred to a preamplification plate. Fluidigm's 96.96 Dynamic ArrayTM (Fluidigm, Amsterdam, the Netherlands) technology was used for gene expression analyses by quantitative reverse transcription polymerase chain reaction (qRT-PCR, performed by Quintiles/Expression Analysis, Durham, NC)89. Standard TaqManTM Assays (Applied Biosystems/ThermoFisher Scientific, Foster City, CA) were used to assess the expression of 93 genes selected based on their selectivity and sensitivity to important hepatic receptors known to be modulated by environmental chemicals; importance in human hepatocyte functionality; and hepatotoxicity. […]

Signal transducer and activator of transcription 3 (Homo sapiens), sequence (P40763 whole entry, looked up): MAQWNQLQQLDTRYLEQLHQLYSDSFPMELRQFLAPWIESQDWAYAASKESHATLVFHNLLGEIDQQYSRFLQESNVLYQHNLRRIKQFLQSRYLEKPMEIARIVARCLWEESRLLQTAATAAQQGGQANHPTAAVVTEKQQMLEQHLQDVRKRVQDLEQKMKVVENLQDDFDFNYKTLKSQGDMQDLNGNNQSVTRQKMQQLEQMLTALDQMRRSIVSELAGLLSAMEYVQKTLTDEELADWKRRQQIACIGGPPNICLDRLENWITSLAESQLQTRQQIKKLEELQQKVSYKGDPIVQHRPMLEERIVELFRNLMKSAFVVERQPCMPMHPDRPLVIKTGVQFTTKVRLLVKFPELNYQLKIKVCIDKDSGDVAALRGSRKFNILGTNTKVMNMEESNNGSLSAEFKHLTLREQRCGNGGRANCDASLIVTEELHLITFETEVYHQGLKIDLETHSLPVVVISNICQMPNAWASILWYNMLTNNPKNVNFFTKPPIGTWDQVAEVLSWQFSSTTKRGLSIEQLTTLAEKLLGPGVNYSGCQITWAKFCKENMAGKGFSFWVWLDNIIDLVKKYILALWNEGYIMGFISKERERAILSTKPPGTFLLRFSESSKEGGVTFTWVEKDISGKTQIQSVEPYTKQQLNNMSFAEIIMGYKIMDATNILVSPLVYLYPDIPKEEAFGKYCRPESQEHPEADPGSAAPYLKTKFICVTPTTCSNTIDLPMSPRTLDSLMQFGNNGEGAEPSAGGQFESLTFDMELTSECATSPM

outcome, inactive:
CN(C)CCOC(c1ccccc1)c1ccccc1
CCC(C)c1ccccc1O (stereo unspecified)
CS(=O)(=O)c1ccc([C@@H](CC2CCCC2)C(=O)Nc2cnccn2)cc1Cl
CCCCCCCCCCCCCCC
CCCCCCCCCCCCOS(=O)(=O)O
CCCCC(CC)C(=O)O (stereo unspecified)
O=C1NS(=O)(=O)c2ccccc21
CN(Cc1cnc2nc(N)nc(N)c2n1)c1ccc(C(=O)N[C@@H](CCC(=O)O)C(=O)O)cc1
CCCCC=O
CC(=O)Nc1ccc(O)cc1
O=C(c1ccccc1)c1ccccc1
OCC(CO)(CBr)CBr
O=C(CCCN1CCC(O)(c2ccc(Cl)cc2)CC1)c1ccc(F)cc1
CCCCc1oc2ccccc2c1C(=O)c1cc(I)c(OCCN(CC)CC)c(I)c1

AC50, active:
Cc1[nH]nc2c1N=C(c1ccccc1Cl)c1cc([N+](=O)[O-])ccc1N2 3.77 µM
N=C(N)c1ccc(OCCCCCOc2ccc(C(=N)N)cc2)cc1 29 µM
